A selection: hits, their analogues and other compounds. The true share with any hit is near 1.3%.
cardiac RTF act – cardiac RTF calcium sensitivity activators, primary screen, biochemical, IANBD-TnC fluorescence, EC20 calcium; Troponin I, cardiac muscle (Homo sapiens) + Troponin T, cardiac muscle (Homo sapiens) + …; IANBD-labeled TnC RTF fluorescence at EC20 calcium; 0% EC20 calcium, 100% full calcium; activation, % at 7.2 µM; hit rate 0.24% among 340,000; AID 493008, 2010;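 active = activation above the mean over all tested compounds plus 3 SD, cut at about 30% in these data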;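 note: rise in fluorescence read as greater calcium sensitivity of cardiac thin filaments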
Cardiac RTF inh – cardiac RTF calcium sensitivity inhibitors, primary screen, biochemical, IANBD-TnC fluorescence, EC70 calcium; hit rate 0.12% among 340,000; inhibition, % at 7.15 µM; IANBD-labeled cardiac RTF, Ca2+ fluorescence;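 active = inhibition above the mean inhibition of all tested compounds plus 3 SD, cut at about 17% in these data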;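 note: assay run at fixed EC70 calcium of 1.6 mM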
E coli Lon inh – inhibitors of E. coli Lon protease, primary screen, biochemical, fluorescence polarization. P0A9M0. purified E. coli Lon protease. inhibition, % at 7.94 µM. hit rate 0.42% among 360,000. AID 602123, 2011; in the data active = inhibition above about 13%, passing the limit was not always enough;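 note: 0% = enzyme with probe and DMSO and 100% = no enzyme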
Target sequence (P0A9M0 whole entry, looked up): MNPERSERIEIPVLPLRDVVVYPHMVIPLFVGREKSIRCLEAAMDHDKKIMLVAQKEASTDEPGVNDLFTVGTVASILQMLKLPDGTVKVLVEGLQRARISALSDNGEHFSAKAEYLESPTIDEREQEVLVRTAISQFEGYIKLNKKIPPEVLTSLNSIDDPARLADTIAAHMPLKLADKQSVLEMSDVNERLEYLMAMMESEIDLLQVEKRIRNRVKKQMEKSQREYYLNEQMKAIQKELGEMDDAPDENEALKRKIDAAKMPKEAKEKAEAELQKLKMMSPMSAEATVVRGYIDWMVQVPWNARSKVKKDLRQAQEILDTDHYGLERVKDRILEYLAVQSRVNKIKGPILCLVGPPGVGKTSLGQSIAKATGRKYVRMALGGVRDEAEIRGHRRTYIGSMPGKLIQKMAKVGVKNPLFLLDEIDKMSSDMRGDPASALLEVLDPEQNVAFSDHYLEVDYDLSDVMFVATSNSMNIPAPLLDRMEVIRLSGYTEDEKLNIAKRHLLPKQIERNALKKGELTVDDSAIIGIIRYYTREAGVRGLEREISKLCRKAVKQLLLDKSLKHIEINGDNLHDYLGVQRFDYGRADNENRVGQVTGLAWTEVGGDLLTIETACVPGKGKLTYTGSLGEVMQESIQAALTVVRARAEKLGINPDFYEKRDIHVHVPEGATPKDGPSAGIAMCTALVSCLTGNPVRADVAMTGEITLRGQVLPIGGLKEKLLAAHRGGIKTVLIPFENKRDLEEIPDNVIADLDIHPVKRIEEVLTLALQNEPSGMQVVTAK
Keap1-Nrf2 PPI – Keap1-Nrf2 protein-protein interaction inhibitors, primary screen, biochemical, fluorescence polarization, single point; Kelch-like ECH-associated protein 1 (Homo sapiens), Q14145; Keap1 Kelch-Nrf2 peptide fluorescence polarization, 1536-well; inhibition, % at 9.4 µM; hit rate 0.15% among 340,000; in the data active = inhibition above about 12%;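 note: human Keap1 Kelch domain with fluorescein labeled Nrf2 9mer peptide probe; 0% = neutral control wells and 100% = peptide positive control; higher means more block of Keap1 binding to Nrf2 peptide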
LANA-H2B inh – blockers of LANA interaction with H2A/H2B – biochemical, FP readout, HTS, primary screen | cell-free LANA-H2A/H2B peptide, fluorescence polarization | Protein LANA1 (Human herpesvirus 8 type P (isolate GK18)), Q9QR71 | hit rate 0.6% among 320,000 | inhibition, % (test concentration not listed) | AID 2629, 2010; in the data active = inhibition mostly above about 10%, no sharp cut-off; inactive = mostly below about 6.7%
C-LANA FP – inhibitors of KSHV C-LANA binding to DNA, primary screen, biochemical, fluorescence polarization, FAM-LBS DNA, MBP-C-LANA, single point; inhibition, % at 9 µM; hit rate 0.078% among 340,000; Kaposi's sarcoma herpesvirus LANA C-terminal domain (residues 932-1162) DNA binding;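 active = highest replicate inhibition at or above 60% at 9 µM, even if other replicates fall short; inactive = all replicates below 60% inhibition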;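 note: 0% = neutral control wells and 100% = 4 µM acridine orange control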
The depositor's hits bear a star; i = inactive; ? = inconclusive; / = not tested or not shown; + = active, no number.

SMILES	cardiac RTF act	Cardiac RTF inh	E coli Lon inh	Keap1-Nrf2 PPI	LANA-H2B inh	C-LANA FP
COCCNC(=O)c1c[nH]c2ccc(S(=O)(=O)Nc3ccc(F)cc3F)cc2c1=O	-5	-2	6	-2	2	-1
Cc1cccc(CCNC(=O)CCS(=O)(=O)c2ccc(Br)cc2)c1	6	-9	-4	-3	18*	2
CN(C)C(=O)CCc1ccc2c3c([nH]c2c1)[C@]1(C)[C@@H](C(=O)N2CCCCC2)C[C@H](CC(=O)NCCCn2ccnc2)C(=O)N1CC3	-2	4	6	-5	/	2
CCN1CCN(Cc2c(O)ccc3c2O/C(=C\C=C\c2ccccc2OC)C3=O)CC1	166*	-150	-40	-139	-43	1
O=C(O)CN1C(=O)/C(=C\c2cc(Br)ccc2OCc2ccc([N+](=O)[O-])cc2)SC1=S	-15	1	-12	1	-1	78*
CC1=NN(c2ccccc2)C(=O)/C1=C\c1ccc(Oc2ccc([N+](=O)[O-])cc2[N+](=O)[O-])cc1	2	-10	-3	1	22*	0
N#CC1=C(N)Oc2cc(O)c(Cl)cc2C1c1ccccc1F (stereo unspecified)	33*	-54	-168	-9	7	21
COc1ccc(-c2cc(C(=O)N3CC4(C)CC3CC(C)(C)C4)no2)cc1 (stereo unspecified)	3	-11	-1	3	-10	1
O=C(CSc1nnc(Cc2cc(=O)[nH]c(=O)[nH]2)n1-c1ccc(Cl)cc1)NCC1CCCO1 (stereo unspecified)	1	1	22*	?	1	5
CC(C)NCC1CCc2cc(CO)c([N+](=O)[O-])cc2N1 (stereo unspecified)	10	-4	4	1	4	-7
O=C(c1ccc(-c2ccccc2)c(F)c1)C1CCCN(C(=O)c2cncs2)C1 (stereo unspecified)	0	7	1	-4	14*	1
C(=C\c1ccc2ccccc2n1)/c1ccccc1	-9	2	-10	0	1	-2
CCCN1C(=O)/C(=C/c2c(N3CCNC(=O)C3CC(=O)OCC)nc3c(C)cccn3c2=O)SC1=S (stereo unspecified)	130*	-302	-426	-132	-19	-10
O=C1Cn2c(nc3ccccc32)N1c1cccc(C(F)(F)F)c1	3	-15	-2	-9	15*	1
Cc1ccnn1-c1ccc(C(=O)NCc2ccccc2CN2CCOCC2)cc1	0	-3	-1	2	-3	-1
COc1cc(/C=C/C(=O)OCC(=O)NC(=O)NC(C)C)cc(S(=O)(=O)N2CCc3ccccc32)c1OC	0	-9	-4	3	26*	15
COc1ccc(OC(=O)COc2cc(C)ccc2C)cc1	-3	4	2	-4	-4	2
Cc1cccc(OCc2nnc(SC(C)C(=O)O)n2Cc2ccccc2)c1 (stereo unspecified)	-2	-4	-17	-2	3	0
CC(NC(=O)C1CCC(CNS(=O)(=O)c2ccccc2)CC1)c1ccccc1 (stereo unspecified)	-1	-7	-8	0	-1	0
COc1ccc(CCNC(=O)c2cc(-c3ccccc3)c(N3CCOCC3)s2)cc1OC	2	-8	4	1	3	1
CSC(=NS(=O)(=O)c1ccc(N)cc1)NS(=O)(=O)c1cccs1	-1	4	-4	5	/	68*
COCCN(CCOC)Cc1c(O)ccc2c1O/C(=C\c1ccco1)C2=O	69*	-94	0	1	9	65*
c1ccc(-n2cc(CN3CCCC(CN4CCCC4)C3)c(-c3ccc4c(c3)OCO4)n2)cc1 (stereo unspecified)	-3	5	-1	-4	21*	-1
CCCOc1ccc(C(=O)ON=C2CCN(C)CC2)cc1	6	-12	5	-4	31*	0
O=C(CN1C(=O)/C(=C/c2ccccc2F)Sc2ccccc21)N1CCN(c2ccccn2)CC1	3	2	-3	-6	0	1
SMILES	cardiac RTF act	Cardiac RTF inh	E coli Lon inh	Keap1-Nrf2 PPI	LANA-H2B inh	C-LANA FP
COc1ccc(-c2csc3ncn(CC(=O)N4CCOCC4)c(=O)c23)cc1	0	0	1	0	16*	1
Cc1cc([N+](=O)[O-])nn1CCCC(=O)Nc1cccc(Cl)c1Cl	1	-5	-4	-1	-2	-1
O=C(c1ccc(Cl)c(S(=O)(=O)NCc2ccccc2)c1)N1CCN(c2ccccn2)CC1	6	-8	-7	-1	-3	-1
CC(C)(C)c1ccc(S(=O)(=O)N2CCc3nc4ccccc4c(C(=O)O)c3C2)cc1	0	-3	6	-7	-1	0
CC(C)=CCc1c(O)ccc2c1OC(c1ccc(O)c(O)c1)CC2=O (stereo unspecified)	5	-2	-12	0	-3	0
Cc1ccc(SCC(=O)Nc2ccc(N3CCOCC3)cc2)cc1C	-5	0	1	0	-4	0
CC1CCCC(C)N1C(=O)COC(=O)C12CC3CC(CC(Cl)(C3)C1)C2 (stereo unspecified)	7	-7	-7	3	17*	0
CC(C)(C)c1nnc(N/N=C/c2cc(Br)ccc2O)n(N)c1=O	-11	0	9	2	+	0
O=C1N=c2ccccc2=C1c1[nH]c(=S)[nH]c1O	-7	-9	-5	-2	12*	1
CSc1nsc(SCC(=O)Nc2ccc(C(N)=O)cc2)n1	5	3	6	0	31*	0
CCCN1C(=O)S/C(=C\c2ccc(N3CCOCC3)o2)C1=O	171*	-98	-34	-98	-29	-18
CSCCC(NC(=O)c1ccccc1)C(=O)NCCCn1nc(C)cc1C (stereo unspecified)	12	6	-2	-2	2	-1
COCC(C)NC(=O)c1ccc(CN2CCc3ccccc3C2)cc1 (stereo unspecified)	0	-6	-3	0	31*	0
CCOCCCNC(=O)C(NC(=O)c1cnccn1)c1ccc(C)cc1 (stereo unspecified)	-1	7	-10	2	1	0
Cc1ccc(CSc2nnc(SCC(=O)N/N=C/C=C/c3ccco3)s2)cc1	1	3	-23	-2	-1	2
COc1ccc(-n2nc3c(N4CCC(C(=O)N5CCC(C)CC5)CC4)nnc(C)c3c2C)cc1	32*	-45	-300	-65	-2	-4
COc1ccc(N2CCN(S(=O)(=O)c3c(C)nc4scc(C)n4c3=O)CC2)cc1	-1	-9	-4	-1	4	0
CCCCNS(=O)(=O)c1cccc(NC(=O)[C@@H]2O[C@H](CO)[C@@H](O)[C@H]2O)c1	/	/	2	/	/	/
